# Most compounds without a hit are left out; they make up all but 3% or so of the library.
# SNCA expr inhib – Primary qHTS assay for inhibitors of alpha-synuclein gene (SNCA) expression; 140,000 compounds, 0.17% hits; AID 1671194, 2021; HEK-293 SNCA-luciferase knock-in, luminescence, 24 h; Potency, µM (top dose mostly 57.2 µM), for inactives: at the highest dose activity change, negative = inhibition, most hits filed as inhibitors;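 note: potency is the fitted concentration of half-maximal effect; plate controls were DMSO cells for no effect and cell-free wells for full effect; nearly all actives have a fitted effect of over 45% in size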
# HEK293 viab – GF-AFC viability counterscreen for inhibitors of alpha-synuclein gene (SNCA) expression; Potency, µM (titrated, usually from 57.1 µM), without a hit: top-dose activity change, negative = cytotoxicity, most hits filed as cytotoxic; HEK-293-SNCA-luc viability, GF-AFC fluorescence, 24 h; 150,000 compounds, 0.12% hits;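 note: potency is the fitted concentration of half-maximal effect; 0% = DMSO-treated cells and -100% = medium-only wells without cells; nearly all actives have a fitted effect of over 30% in size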
#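 HEK-293-SNCA-luc cells (1500/well) plated 24 h, then exposed 24 h to a dilution series; GF-AFC added 30 min at 37C, fluorescence 405/540 nm; normalised to medium-only and DMSO wells, Hill fit.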
# IP6K1 inhibitor – Primary qHTS assay for small molecule inhibitors of Inositol hexaphosphate kinase 1 (IP6K1) | activity change, % (series mostly up to about 58 µM) | IP6K1 kinase, ADP-Glo luminescence, 2 h; active compounds read low | Inositol hexakisphosphate kinase 1 (Homo sapiens), Q92551 | 140,000 compounds, 0.81% hits; in the data active = activity change below about -25%; note: % is set by controls: 0 for no effect and ±100 for the full control effect
#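 ADP-Glo luminescence measures ADP made by human IP6K1 during a 2 h RT reaction with ATP/IP6 (mix at 1.3 mM/130 uM); top library doses 57.5 and 19.1 uM final.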
# KDM5B inh – Primary screen for KDM5B Histone Demethylases FDH-coupled qHTS; Lysine-specific demethylase 5B (Homo sapiens), Q9UGL1; KDM5B demethylase, FDH-coupled NADH fluorescence (FDH is formaldehyde dehydrogenase); Potency, µM (top dose mostly 57.7 µM), actives largely listed as inhibitors; 220,000 compounds, 2.6% hits; AID 1347165, 2019; note: potency is the fitted concentration of half-maximal effect; 0% is about no effect; nearly all actives have a fitted effect of over 70% in size
# Target sequence (Q9UGL1 whole entry, looked up): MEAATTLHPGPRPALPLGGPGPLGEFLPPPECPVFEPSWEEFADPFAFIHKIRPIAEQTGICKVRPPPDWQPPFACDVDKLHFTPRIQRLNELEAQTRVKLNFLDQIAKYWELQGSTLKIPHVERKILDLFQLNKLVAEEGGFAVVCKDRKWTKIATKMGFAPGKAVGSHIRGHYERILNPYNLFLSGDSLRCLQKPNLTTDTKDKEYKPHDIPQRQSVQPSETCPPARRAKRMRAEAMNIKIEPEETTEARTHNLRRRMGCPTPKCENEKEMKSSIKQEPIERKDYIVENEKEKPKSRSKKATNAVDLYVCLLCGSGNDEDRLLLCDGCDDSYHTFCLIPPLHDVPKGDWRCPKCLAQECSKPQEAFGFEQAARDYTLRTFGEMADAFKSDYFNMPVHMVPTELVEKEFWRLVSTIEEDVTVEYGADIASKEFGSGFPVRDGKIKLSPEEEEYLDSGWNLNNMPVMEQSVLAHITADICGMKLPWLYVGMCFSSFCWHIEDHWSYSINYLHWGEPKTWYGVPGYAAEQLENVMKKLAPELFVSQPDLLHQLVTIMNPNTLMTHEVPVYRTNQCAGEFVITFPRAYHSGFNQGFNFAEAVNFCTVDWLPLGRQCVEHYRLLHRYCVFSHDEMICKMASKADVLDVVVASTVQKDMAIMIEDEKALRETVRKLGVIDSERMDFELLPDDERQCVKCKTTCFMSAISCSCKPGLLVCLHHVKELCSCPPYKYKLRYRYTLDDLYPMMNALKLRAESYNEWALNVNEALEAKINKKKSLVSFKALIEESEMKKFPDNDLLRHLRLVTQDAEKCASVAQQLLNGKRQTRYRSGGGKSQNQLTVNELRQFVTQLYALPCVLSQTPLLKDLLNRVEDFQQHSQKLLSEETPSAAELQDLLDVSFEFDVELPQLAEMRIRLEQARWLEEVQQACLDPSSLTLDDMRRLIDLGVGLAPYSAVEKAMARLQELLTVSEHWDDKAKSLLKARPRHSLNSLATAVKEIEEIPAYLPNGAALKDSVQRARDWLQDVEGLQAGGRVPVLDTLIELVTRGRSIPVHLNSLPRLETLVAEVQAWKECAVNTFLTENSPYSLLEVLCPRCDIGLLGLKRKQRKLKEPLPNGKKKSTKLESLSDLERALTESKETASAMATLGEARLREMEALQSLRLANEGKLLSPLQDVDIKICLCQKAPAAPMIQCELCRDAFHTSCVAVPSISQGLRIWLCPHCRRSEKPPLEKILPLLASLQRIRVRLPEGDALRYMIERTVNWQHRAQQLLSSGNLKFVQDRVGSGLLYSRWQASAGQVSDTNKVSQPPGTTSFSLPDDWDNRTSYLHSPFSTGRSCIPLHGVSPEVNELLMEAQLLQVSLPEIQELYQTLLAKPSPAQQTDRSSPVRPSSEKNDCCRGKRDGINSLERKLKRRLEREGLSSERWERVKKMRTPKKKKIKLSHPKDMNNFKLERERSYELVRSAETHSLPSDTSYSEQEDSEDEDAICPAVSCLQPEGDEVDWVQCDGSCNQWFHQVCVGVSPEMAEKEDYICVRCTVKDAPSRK
#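 KDM5BΔAP (200 nM final) in 50 mM HEPES pH 7.5, 0.01% Tween-20 was preincubated 10 min at RT with compound over a concentration range. Substrate mix (H3K4me3 12.5 µM, α-KG 25 µM, Fe²⁺, ascorbate, NAD⁺, FDH) was added, and NADH fluorescence change over 30 min gave dose-response curves.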
# Numbers without * were called inactive; i = inactive; ? = inconclusive; / = no result shown; ! = not active in a repeat; [ ] = remark or other dose. Unless noted, calls come from the whole dose curve; as a rule, active = well fitted curve in the direction sought with a large enough effect; inconclusive = small, poorly fitted or top-dose-only effect, or another doubt; inactive = no such curve, though single readings can be large; an effect the other way counts as inactive or inconclusive.
SMILES,SNCA expr inhib,HEK293 viab,IP6K1 inhibitor,KDM5B inh
O=C(CSc1nnc(-c2ccc(Cl)cc2)o1)c1ccc([N+](=O)[O-])cc1,-1.0%,-3.4%,4.7,i
CC(NC(=O)CCc1ccccc1)C(=O)N1CCN(c2ccccn2)CC1 (stereo not given),-25.7%,3.1%,13.1,25.1µM*
CCCc1noc(-c2ccn3c(CNC(=O)c4ccc(F)c(Cl)c4)nnc3c2)n1,-12.5%,9.9%,6.4,?
Cc1cc(C)c(S(=O)(=O)NCC(c2cccnc2)S(=O)(=O)c2ccccc2)c(C)c1 (stereo not given),/,/,/,i
CCCc1noc(-c2cccn3c(CNC(=O)c4ccccc4F)nnc23)n1,-0.1%,6.9%,13.4,?
COc1ccc2[nH]c3c(c2c1)CCNC31CCN(C(=O)c2cccnc2C)CC1,20µM*,-2.6%[12.5 µM],6.3,?
O=c1[nH]c(=O)n(-c2ccccc2)c2c1C(C(F)(F)F)(C(F)(F)F)N=C(c1ccncc1)N2,/,/,/,i
CCCCc1ccc(NC(=O)CN2C(=O)NC(c3ccc(Cl)cc3)C3=C2COC3=O)cc1 (stereo not given),12.6µM*,?,4.6,i
Cc1noc(C)c1-c1nc(N2CCN(C)CC2)c2ccccc2n1,6.8%,-23.4%,/,/
CN(C)Cc1ccc(-c2cc3c(ccn3Cc3cccnc3)c(C3=CCOCC3)n2)cc1,-12.7%[87.6 µM],-23.9%[87.6 µM],30.8,35.5µM*
O=C(NCCN1CCOCC1)c1ccc(-c2ccc(N3CCCCC3)nc2)cc1,18.9%,-23.2%,-4.1,28.2µM*
COc1cccc(NC(=O)c2cnc3c(c2)N(Cc2ccccc2)CCC3)c1,-12.3%[87.6 µM],-11.7%[87.6 µM],-7.1,31.6µM*
COc1ccc(Cc2nc3nccc(-c4ccc(OC)cc4F)n3n2)cc1,-13.7%,-24.4%,-12.7,28.2µM*
O=C(CCc1ccnc(N2CCCC2)c1)N1CCN(c2cccc(Cl)c2)CC1,?,1.8%,-4.1,22.4µM*
COc1ccc(Nc2ccc3c(n2)CN(Cc2ccccc2C)C(=O)CO3)cc1,-12.5%[87.6 µM],?,-12.0,35.5µM*
C=CCNC(=O)c1ccc2cc[nH]c2n1,26.6%[87.6 µM],1.7%[87.6 µM],9.7,44.7µM*
CN1CCN(c2ccc(-c3noc([C@@H]4CCCN4Cc4ccncc4)n3)cn2)CC1,20.2%[87.6 µM],3.9%[87.6 µM],-5.5,?
COC(=O)Nc1cc(-c2cccnc2)nn1-c1ccccc1,22.1%[87.6 µM],-21.5%[87.6 µM],-1.4,/
CCCc1noc(-c2cccn3c(CNC(=O)c4cc(F)ccc4Cl)nnc23)n1,0.5%,-7.4%,-2.6,25.1µM*
CSc1ccc(-c2ccc3c(c2)C(=O)N2CCN(C(=O)C4CCCCC4)C[C@@H]2C(=O)N3)cc1,-7.6%,0.3%,-0.4,28.2µM*
N#Cc1cccc(-c2cn3c(n2)N(C(=O)c2ccccc2)CCC3)c1,83.3%,0.5%,-5.8,20µM*
CC(OC(=O)c1cc(S(C)(=O)=O)ccc1Cl)C(=O)Nc1nc(-c2ccccc2)cs1 (stereo not given),/,/,/,i
Cc1ccccc1C(=O)N1CC2(Cc3ccccc3N([S+](C)(=O)[O-])C2)C1,-9.3%,10.5%,-8.8,25.1µM*
COc1ccccc1CCC(=O)N1CCCC2(C1)Nc1cccnc1NC2=NC1CCCC1 (stereo not given),23.2%,-9.4%,3.3,?
CN1CCN(C(=O)CCC[C@@H]2[C@H]3CCCN4CCC[C@@H](CN2Cc2ccccc2)[C@@H]34)CC1,10.2%,-18.8%,-7.1,31.6µM*
SMILES,SNCA expr inhib,HEK293 viab,IP6K1 inhibitor,KDM5B inh
O=C(c1cccc2[nH]ccc12)N1C[C@@H](CO)[C@H](c2nc(C3CC3)no2)C1,17.9%,1.0%,-5.5,22.4µM*
CSc1ccc(-c2cccc(C(=O)NCCNC(=O)c3ccc(F)cc3)c2)cc1,-19.2%,-1.0%[12.5 µM],15.3,/
COC[C@@H]1CCCN1Cc1cc2ccc(C)cc2nc1-c1ccc(OC)cc1,24.9%,-13.3%,-11.0,22.4µM*
O=C(CN1CC2CC(C1)[C@H]1CCCC(=O)N1C2)NCCCN1CCCc2ccccc21 (stereo not given in full),11.3%,0.5%,-2.3,14.1µM*
Cc1ccc(NC(=O)Nc2ccccc2)c(=O)n1CC(=O)N1CCN(c2ccccc2)CC1,6.5%,10.1%,-5.9,28.2µM*
O=C(CCS(=O)(=O)c1nc(-c2cccs2)cc(C(F)(F)F)n1)Nc1ccc(OC(F)(F)F)cc1,2.0%,-1.5%,-58.0*,i
Cc1nn(-c2ccccc2)c2c1C(C)N(C1CCN(C(=O)c3ccccc3F)CC1)C2=O (stereo not given),/,/,-7.7,/
O=C(Cn1nc(-c2ccco2)ccc1=O)NC1CCCc2c1[nH]c1ccccc21 (stereo not given),-11.3%,-7.6%,-6.9,?

# Assay outcomes from PubChem BioAssay.
